ALDH1A1 inh: inhibitors of human aldehyde dehydrogenase 1A1; actives 7.3% (n = 220,000); Purified ALDH1A1, NADH fluorescence, propionaldehyde substrate; Potency, µM (titrated, usually from 75.3 µM), inactives show top-dose activity, negative = inhibition, hits mostly inhibitors; P00352;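 also: potency is read from the fitted curve at half-maximal effect; plate controls were no enzyme wells and a reference inhibitor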
IMPase cell inh: cell-permeable inhibitors of inositol monophosphatase (IMPase) | P97697 | CHO-M1 cells, IP1 accumulation, HTRF TR-FRET ratio | inhibition (IP1 accumulation), % at 46.1 µM | 120,000 tested, under 10 active; active = well fitted curve in the direction sought with a large enough effect in the signal ratio, not every such curve was filed as active; inconclusive = small, poorly fitted or top-dose-only effect, or a change in a side signal; inactive = no such curve, though single readings can be large or run the other way; the % refers to the signal ratio;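 also: cells stimulated with carbachol in lithium chloride buffer; plate controls were DMSO basal wells for no effect and reference inhibitor wells for full effect; higher means more IMPase inhibition seen as more IP1 and lower FRET ratio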
Target sequence (P97697 whole entry, looked up): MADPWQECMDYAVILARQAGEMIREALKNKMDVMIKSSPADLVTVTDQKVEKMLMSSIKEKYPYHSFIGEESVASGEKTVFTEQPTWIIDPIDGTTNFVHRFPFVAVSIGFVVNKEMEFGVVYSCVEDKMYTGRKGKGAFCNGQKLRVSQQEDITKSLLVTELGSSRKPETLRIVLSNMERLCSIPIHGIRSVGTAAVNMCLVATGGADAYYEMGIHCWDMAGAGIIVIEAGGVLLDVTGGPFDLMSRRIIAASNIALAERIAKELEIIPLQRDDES
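Measured: the HTRF emission ratio (665/620 nm) plus the 620 nm donor channel, each fitted to the Hill equation to give AC50. Cells were CHO-M1 given compounds up to 46 uM and a 30 min carbachol stimulation at 37C.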
HPGD inh: blocks human HPGD enzyme activity; P15428; purified HPGD, NADH fluorescence kinetic, PGE2 substrate; Potency, µM, without a hit: at the top dose activity change, negative = inhibition, most hits filed as inhibitors; actives 4.3% (n = 150,000); AID 894; also: potency is read from the fitted curve at half-maximal effect
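20 nM HPGD preincubated 15 min at room temperature with compound in 50 mM Tris-HCl pH 8, 0.01% Tween 20. Started with 1 mM NAD+ and 30 uM prostaglandin E2; NADH fluorescence (360/450 nm) read 5 times over 30-s intervals, last minus first.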
* hit, by the source's call; u = inconclusive; x = no result given. Sampled rows, rich in hits. Any-hit rate of the full collection: about 9%. Unless noted, calls follow the shape of the dose curve; as a rule, active = well fitted inhibition curve with a large enough effect (not every such curve was filed as active); inconclusive = small, poorly fitted or top-dose-only effect, or another doubt; inactive = no such curve, though single readings can be large or run the other way. Unless noted, % is scaled to controls: 0 for no effect and ±100 for the full control effect.

SMILES	ALDH1A1 inh	IMPase cell inh	HPGD inh
CCCCOC(=O)Nc1nnc(Cc2ccc(Cl)cc2)s1	11%	x	x
Cn1c(SCC(=O)c2ccccc2)nnc1-c1ccco1	u	6	-8%
c1ccc(CCc2nc(-c3ccccc3)no2)cc1	-1%	-3	-24%
COc1ccc(C(=O)N/N=C(\C)c2ccc3c(c2)C2C=CCC2C(c2ccccc2)N3)cc1 (stereo not drawn)	11µM*	-4	-23%
Cc1ccccc1Nc1nc(-c2sc(NC(=O)c3cccc(Cl)c3)nc2C)cs1	18µM*	2	-14%
COC(=O)CC1C(=O)NCCN1C(=O)CSc1nnnn1-c1ccc(OC)cc1 (stereo not drawn)	6%	x	x
CC(N)(COP(=O)(O)O)C(=O)O (stereo not drawn)	6%	x	x
COc1ccccc1NC(=S)NC(NC(=O)c1ccco1)C(Cl)(Cl)Cl (stereo not drawn)	14µM*	-11	-21%
COc1ccc(C(=O)OCC(=O)c2c(N)n(C)c(=O)n(C)c2=O)cc1OC	3%	x	x
Cc1ccc(C)n1-c1ccc(-c2nnc3n2CCCCC3)s1	u	u	3.2µM*
CCC(C)NC(=O)CNC(=O)Cn1c(C)cc2ccccc2c1=O (stereo not drawn)	u	8	u
Cc1cccc(Nc2nc(-c3ccncc3)cs2)c1	4%	x	x
Cc1ccc(CN2CCN(/N=C\C(Br)=C\c3ccccc3)CC2)cc1	-7%	6	-17%
Cc1ccc(S(=O)(=O)CCC(=O)O)cc1C	8.9µM*	4	-2%
COCC(=O)N1CCC2(CCN(Cc3ccncc3)CC2)CC1	u	x	-8%
O=C(CSCc1cnn(-c2ccccc2)c1-n1cccc1)NCc1ccc2c(c1)OCO2	u	-10	-13%
Cc1ccc(CN2CCN(Cc3ccc(C)s3)CC2CCO)cc1 (stereo not drawn)	8%	x	x
CC(C)(C)Nc1nc(Cl)nc(N(C#N)CN2C(=O)c3ccccc3S2(=O)=O)n1	9%	x	x
COCCOc1cc(-n2cccc2)c(Cl)cc1Cl	7%	x	x
NC(=O)c1c(NC(=O)CCCn2cnc([N+](=O)[O-])n2)sc2c1CCCC2	1.6µM*	x	x
CCN(CC)c1ccc(/C=C2/SC(=O)N(C(C)C)C2=O)o1	2.5µM*	x	-20%
COC(=O)c1ccc(NC(=S)NNC(=O)CC(C)C)cc1	0%	-1	28µM*
CC(C)c1ccc(C2NC(=O)NC3=C2CCc2ccccc23)cc1 (stereo not drawn)	u	7	u
CCC1CSC(Nc2ccc(C(=O)/C=C/c3ccc(OC)c(OC)c3)cc2)=N1 (stereo not drawn)	u	x	18µM*
CCCOC(=O)c1c(NC(=O)CCCn2nc([N+](=O)[O-])cc2C)sc(C(=O)OC)c1C	u	-7	-6%
SMILES	ALDH1A1 inh	IMPase cell inh	HPGD inh
CCOc1ccc(NC(=O)CN2CCN(CC(=O)Nc3cc(OC)cc(OC)c3)CC2)cc1	11µM*	11	-11%
Clc1ccc(-c2nnc(-c3ccccc3Cl)o2)cc1	u	5	x
COc1ccc(CCNc2nnc(Sc3nnnn3-c3ccccc3)s2)cc1OC	18µM*	9	-7%
c1ccc(CN2CCOCC2)cc1	6%	8	-5%
CCOc1ccc(S(=O)(=O)n2nnc3ccccc32)cc1C(C)C	-4%	-4	-4%
COc1ccc(Nc2nc(Cl)nc(N3CCN(c4ccc(OC)cc4)CC3)n2)cc1	-2%	x	x
CCOc1ccc(NCC(=O)Nc2ccc(C)cc2C)cc1	1.8µM*	-1	-3%
NS(=O)(=O)c1ccc(CCNC(=O)c2cc(-c3cc(Cl)ccc3O)n[nH]2)cc1	18%	x	x
O=C(CSc1ncc(-c2ccccc2)[nH]1)Nc1cccc(C(F)(F)F)c1	x	12	x
O=C(NN1CCN(Cc2ccccc2)CC1)c1ccc(N2CCOCC2)c([N+](=O)[O-])c1	2.2µM*	x	x
COc1ccc2[nH]cc(CCNc3ccnc(-c4ccccc4C(F)(F)F)n3)c2c1	8%	x	x
CCOC(=O)c1c(C)[nH]c(C(=O)CSc2nnc(-c3cccs3)n2Cc2ccccc2)c1C	-1%	15	-19%
Cc1cccc(NC(=S)Nc2ccccn2)c1C	u	6	-3%
CSc1ccccc1OC1CCN(Cc2ccccc2)CC1	-2%	x	-13%
Cc1ccc(S(=O)(=O)NC(CN2CCOCC2)=NCCNS(=O)(=O)c2ccccc2)cc1	2.5µM*	-4	-13%
O=c1c(-c2ccc(Cl)cc2)c(C(F)(F)F)oc2c(CN3CCCCC3)c(O)ccc12	x	-2	x
CCOC(=O)N1CCN(C(=O)CN2C(=O)COc3ccc(C(C)(C)C)cc32)CC1	6%	4	-13%
Cc1ccc(N2C(=O)c3oc4cc(C)c(C)cc4c(=O)c3C2c2cccc(O)c2)nc1 (stereo not drawn)	x	-1	x

Source: PubChem BioAssay (National Center for Advancing Translational Sciences (NCATS))
